PubChem BioAssay (NCATS)
Inconclusive results are not listed. The source made the active and inactive calls. Calls follow the shape of the dose curve; as a rule, active = well fitted inhibition curve with a large enough effect; inconclusive = small, poorly fitted or top-dose-only effect; inactive = flat fitted curve, though single readings scatter.

These compounds were tested against Glutathione peroxidase 1 (Homo sapiens) (UniProt P07203) (assay: Primary qHTS Assay for Inhibitors of Recombinant Selenoprotein Glutathione Peroxidase 1 (GPX1) (AID 1845191; also: nearly all actives have a fitted effect of over 65% in size)). Details: recombinant GPX1, GR-coupled NADPH fluorescence, 15 min; series mostly up to 48.8 µM; activity, negative = inhibition: at the top concentration.
In short: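 GR-coupled readout: NADPH consumption tracked by fluorescence, ex 340/em 450 nm, at t=0 and after 15 min at RT. Final mix 10 nM GPX1, 1 mM GSH, 0.5 mM CHP, 0.5 mM NADPH, 100 nM GR, 0.01% BSA, following 30 min enzyme–compound preincubation.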
% is scaled to controls: 0 for no effect and ±100 for the full control effect.

Chain of Glutathione peroxidase 1 (Homo sapiens) (P07203 whole entry, looked up): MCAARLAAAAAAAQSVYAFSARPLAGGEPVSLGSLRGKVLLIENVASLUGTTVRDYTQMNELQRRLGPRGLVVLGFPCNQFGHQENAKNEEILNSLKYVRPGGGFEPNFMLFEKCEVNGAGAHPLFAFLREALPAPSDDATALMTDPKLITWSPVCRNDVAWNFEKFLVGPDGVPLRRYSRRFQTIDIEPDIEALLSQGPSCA

SMILES | activity, negative = inhibition | Potency | outcome
C[C@@H]1O[C@@H](O[C@@H]2[C@@H](O[C@@H]3O[C@@H](C)[C@H](O[C@@H]4OC[C@H](O)[C@H](O[C@@H]5OC[C@@H](O)[C@H](O)[C@H]5O)[C@H]4O)[C@@H](O[C@@H]4OC[C@](O)(CO)[C@H]4O)[C@H]3O)[C@H](OC(=O)[C@]34CCC(C)(C)C[C@H]3C3=CCC5[C@@]6(C)C[C@H](O)[C@H](O[C@@H]7O[C@H](CO[C@@H]8OC[C@H](O)[C@H](O)[C@H]8O)[C@@H](O)[C@H](O)[C@H]7O)C(C)(C)C6CC[C@@]5(C)[C@]3(C)C[C@H]4O)OC[C@H]2O)[C@H](O)[C@H](O)[C@H]1O (some centres undefined) | 1.11% [at 9.52 µM] (inactive) | – | –
COC(=O)C1=CO[C@@H](O)C2C(CO)=CCC12 (some centres undefined) | 2.74% (inactive) | – | –
CO[C@H]1/C=C\O[C@@]2(C)Oc3c(C)c(O)c4c(O)c(c5c(nc6cc(C)ccn65)c4c3C2=O)NC(=O)/C(C)=C\C=C/[C@H](C)[C@H](O)[C@@H](C)[C@@H](O)[C@@H](C)[C@H](OC(C)=O)[C@@H]1C | – | inactive | –
COC1/C=C/C(C)(O)C(SCC(N)C(=O)O)CC(=O)OC(C)C(C)CC/C=C/1C (centres undefined) | – | – | inactive [at 27.7 µM]
CC(=O)O[C@@H]1CC(C)=C2[C@H]1[C@H](C)CC[C@H]2/C=C(\C)C(=O)O | – | – | inactive
Fc1ccc2nc(CCC#Cc3ccccn3)cn2c1 | 4.58% (inactive) | – | –
C=C1C(OC2OCC(O)C(O)C2O)CC2C(C)(C)C(O)CCC2(C)C1CC/C(C)=C\CO (centres undefined) | -5.04% [at 27.7 µM] (inactive) | – | –
C=C1C(=O)OC2CC3(C)C(CC12)C(C)=CC(O)C3OC(C)=O (centres undefined) | 4.87% [at 27.7 µM] (inactive) | – | –
C/C=C/c1ccc2c(c1)[C@@H](C)[C@H](c1ccc(O)cc1)O2 | – | – | inactive
CCC(C)C(=O)O[C@H]1CCC=C2C=C[C@H](C)[C@H](CC[C@@H](O)C[C@@H](O)CC(=O)O)[C@H]21 (some centres undefined) | -10.4% [at 27.7 µM] (inactive) | – | –
C[C@@H]1O[C@@H](O[C@H]2[C@H](OC(=O)[C@]34CCC(C)(C)C[C@H]3C3=CCC5[C@@]6(C)C[C@H](O)[C@H](O[C@@H]7O[C@H](CO)[C@@H](O[C@H]8OC[C@](O)(CO)[C@H]8O)[C@H](O)[C@H]7O)[C@@](C)(CO)C6[C@H](O)C[C@@]5(C)[C@]3(C)C[C@H]4O)OC[C@H](O)[C@@H]2O)[C@H](O)[C@H](O)[C@H]1O[C@@H]1OC[C@@H](O)[C@H](O[C@@H]2OC[C@](O)(CO)[C@H]2O)[C@H]1O (some centres undefined) | – | – | inactive [at 9.52 µM]
COc1cc2c(c(OC)c1CC=C(C)C)C[C@H](c1ccc(O)cc1O)CO2 | -19.3% [at 27.7 µM] (inactive) | – | –
C/C1=C\C[C@]2(C)C(=O)C(O)=C([C@H](C)CO)[C@H]2C/C=C(\C)[C@@H](O)CC/C(C)=C/CC1 | -14% [at 27.7 µM] (inactive) | – | –
COC(=O)C1(C)CCC2(C(=O)O)CCC3(C)C(=CCC4C5(C)CC(O)C(OC6OCC(O)C(O)C6O)C(C)(CO)C5CCC43C)C2C1 (centres undefined) | -5.25% [at 15.3 µM] (inactive) | – | –
O=C(NCc1ccc(F)cc1)C(=O)c1c[nH]c2ccccc12 | -19.1% (inactive) | – | –
CC(O)c1cc(C(=O)N[C@@H](C)Cn2ccc(-c3ccc(C#N)c(Cl)c3)n2)n[nH]1 (some centres undefined) | – | inactive | –
CC#CC(=O)N1CCC[C@H]1c1nc(-c2ccc(C(=O)Nc3ccccn3)cc2)c2c(N)nccn12 | – | – | inactive [at 27.7 µM]
CC(=O)O[C@H]1CC[C@H](C)[C@@]2(C)[C@H](OC(C)=O)c3c(C)coc3C(=O)[C@H]12 | -3.96% [at 27.7 µM] (inactive) | – | –
CC(=O)c1cc(C(=O)N[C@@H](C)Cn2ccc(-c3ccc(C#N)c(Cl)c3)n2)[nH]n1 | -4.9% (inactive) | – | –
OC/C=C/c1ccc(O[C@@H]2O[C@H](CO)[C@@H](O)[C@H](O)[C@H]2O)cc1 | -3.45% [at 27.7 µM] (inactive) | – | –

SMILES | activity, negative = inhibition | Potency | outcome
CC12CCC(OC3OC(CO)C(O)C(OC4OC(CO)C(O)C(O)C4O)C3O)CC1=CCC1C2CCC2(C)/C(=C3/COC(=O)C3)CCC12O (centres undefined) | 2.12% [at 15.3 µM] (inactive) | – | –
CC(=O)O[C@H]1C[C@@]2(C)[C@@H](CC[C@H]3[C@@]4(C)C=CC(=O)[C@@H](C)[C@@H]4[C@H](O)C(=O)[C@@]32C)/C1=C(/CCC=C(C)C)C(=O)O | -14.4% [at 27.7 µM] (inactive) | – | –
CCC(C)C(=O)OC1CC(C)C=C2C=CC(C)C(CCC(O)CC(O)CC(=O)O)C21 (centres undefined) | -10.2% [at 27.7 µM] (inactive) | – | –
CC(=O)OC1/C(C)=C/C(=O)C(OC(C)=O)C(C)(C)/C=C/C(C)C(=O)C2(OC(C)=O)CC(C)C(OC(=O)c3ccccc3)C12 (centres undefined) | – | – | inactive [at 15.3 µM]
CC(C)/C=C1\NC(=O)C(C(C)C)n2c1nc1c(c2=O)C=CC=CO1 (centres undefined) | -8.85% [at 27.7 µM] (inactive) | – | –
C/C(=C/CO)CC[C@@H]1[C@@](C)(O)CCC2C(C)(C)CCC[C@]21C (some centres undefined) | 4.29% [at 27.7 µM] (inactive) | – | –
CC(CCC1(O)OC2CC3C4CCC5CC(O[C@@H]6O[C@H](CO)[C@@H](O)[C@H](O)[C@H]6O[C@@H]6O[C@@H](C)[C@H](O)[C@@H](O)[C@H]6O)C(O)CC5(C)C4CCC3(C)C2C1C)CO[C@@H]1O[C@H](CO)[C@@H](O)[C@H](O)[C@H]1O (some centres undefined) | -14.3% [at 15.3 µM] (inactive) | – | –
CC1(C)CCCC2(C)C1CC(=O)C13CC(CCC12)C(O)(CO)C3 (centres undefined) | – | – | inactive [at 27.7 µM]
COC1C(=O)CCC2(CO2)C1(O)C1(C)OC1CC=C(C)C (centres undefined) | -10.6% (inactive) | – | –
C=C1CCC2C(C)(C)C(O)CCC2(C)C1CCC(C)CCO (centres undefined) | -10.5% [at 27.7 µM] (inactive) | – | –
CCc1ccc(Cc2ccc3c(c2)[C@]2(OC3)O[C@H](CO)[C@@H](O)[C@H](O)[C@H]2O)cc1 | -19.5% (inactive) | – | –
C=CC(C)(C)c1[nH]c2cc3c(cc2c1CC1NC(=O)C2=CCCN2C1=O)C=CC(C)(C)O3 (centres undefined) | -25.6% [at 27.7 µM] (inactive) | – | –
CC1(C)CCCC2(C)C(CO)C(CO)=CCC12 (centres undefined) | -7.11% (inactive) | – | –
COc1ccc([C@@]2(O)c3c(ccc4c3OC(C)(CCC=C(C)C)C=C4)NC(=O)[C@@H]2OC)cc1 (some centres undefined) | -19.7% [at 27.7 µM] (inactive) | – | –
N#C[C@@H]1CCCN1C(=O)CNC12CC3CC(CC(O)(C3)C1)C2 | – | inactive | –
CC1=CC(=O)C2C(C)(C)CCC[C@]2(C)[C@H]1CO (some centres undefined) | -0.985% (inactive) | – | –
C=C(C)[C@@H]1CC[C@]2(C)CC[C@]3(C)[C@H](CC[C@@H]4[C@@]5(C)CC[C@@H](O)C(C)(C)[C@@H]5CC[C@]43C)[C@@H]12 | -11% [at 27.7 µM] (inactive) | – | –
OC[C@@]1(O)CO[C@@H](OC[C@H]2O[C@@H](Oc3c[nH]c4ccccc34)[C@H](O)[C@@H](O)[C@@H]2O)[C@@H]1O | -31.3% [at 27.7 µM] (inactive) | – | –
O=C(O)CCCCCC[C@H]1C(=O)NC(=O)N1CC[C@@H](O)C1CCCCC1 | – | – | inactive
